# Ins promoter up = insulin promoter activators in MIN6 cells, imaging, high-content screening, mouse beta cells | MIN6 insulin promoter-GFP reporter; hits give high values | z-score at 5 µM | 190,000 compounds, 0.3% hits | AID 1625, 2009;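 active = z-score above 3 at 5 µM with at least 500 cells counted in the well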
# Lmaj promast = Leishmania major promastigote growth inhibition, primary screen; Leishmania major promastigotes, resazurin fluorescence viability; inhibition, % at 10 µM; 200,000 compounds, 9% hits; in the data active = inhibition above about 50%;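 note: promastigotes grown with compound for 44 hours at 28 °C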
# INS promoter inh = inhibitors of insulin promoter-driven GFP, primary screen, imaging, TRM-6 cells (human fetal islet line), eGFP reporter, cell count; inhibition, % at 2 µM; AID 1273, 2008; 130,000 compounds, 0.9% hits; reporter expression induced with tamoxifen;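 active = inhibition above the mean plus 3 SD, with well images judged a real hit on visual review, cut at about 60% in these data, passing the limit was not always enough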
# Autophagy mod = autophagy modulators in MEF cells, primary screen, imaging, high-content, MEF GFP-LC3; MEF GFP-LC3 puncta imaging; test concentration mostly 10 µM; calls only at 10 µM (by protocol); 190,000 compounds, 0.98% hits;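 active = percentage of spot-positive cells more than 3 SD above its plate mean, without a fluorescence outlier flag or 80% toxicity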;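 note: spot-positive cell cutoff set from DMSO-treated cells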
# HCT116 bCat-KO = primary screen for growth suppressors in beta-catenin knockout HCT116 cells (colon tumor, human). viability, % at 10 µM. AID 818, 2007. HCT116 beta-catenin knockout viability, CellTiter-Glo, 60 h; hits give low values. 140,000 compounds, 1.5% hits;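 active = viability at or under a set limit, the compound median less 4 SD, cut at about 6% in these data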;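 note: 0% = Hyamine 1622 control at 20 µM and 100% = untreated cell control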
# PTEN del growth = growth suppression of PTEN-null HCT116, primary screen, cell-based, CellTiter-Glo; HCT116 PTEN-null viability, 60 h; hits give low values; viability, % at 10 µM; 140,000 compounds, 1.2% hits; AID 827, 2007;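 active = viability at or below a set limit, 4 SD under the median of all tested compounds, cut at about 3.7% in these data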;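 note: PTEN knockout HCT116 line with beta catenin targeted HCT116 as companion control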
# Numbers without * were called inactive; i = inactive; / = no result given; + = active, no number. An excerpt weighted towards active compounds, which were near 9.6% of everything screened.
SMILES,Ins promoter up,Lmaj promast,INS promoter inh,Autophagy mod,HCT116 bCat-KO,PTEN del growth
COc1ccc(CCC(=O)Nc2cc([N+](=O)[O-])ccc2OC)cc1,0.06,-6,38,i,84,94
O=C(NCc1ccco1)c1ccc(S(=O)(=O)N2CCCc3ccccc32)cc1,1.3,64*,21,i,75,73
O=C(/C=C/c1cccc(Cl)c1)Nc1ccncc1,1.5,61*,35,i,80,79
COc1ccc(C(=O)/C=C2\Sc3ccccc3N2C)cc1,0,-3,/,i,/,/
CCOC(=O)c1c(C)[nH]c(N=Nc2ccc(C)cc2C)c1C,0.45,0,6,i,80,68
N#Cc1c2c(c(NCCCN3CCOCC3)n3c1nc1ccccc13)CCC2,-1,63*,/,i,92,89
Cc1ccc(C)[n+](CC(=O)c2ccc(-c3ccccc3)cc2)c1,-0.7,70*,33,i,/,/
Cc1ccc(CNC(=O)C2CCCN(S(=O)(=O)c3cnc[nH]3)C2)cc1 (configuration not stated),0.98,-5,/,/,106,97
Cc1ccc(C)c(N2C(=O)c3cc(N4CCOCC4)c([N+](=O)[O-])cc3C2=O)c1,-0.31,55*,28,i,92,89
CCc1n[nH]c2c1C(=O)CC(C)(C)C2,0.46,-7,-93,i,98,105
COc1ccc(Oc2coc3c(CN4CCOCC4)c(O)ccc3c2=O)cc1,/,-5,/,i,85,84
ON/C=N/C(=S)Nc1ncc(C(F)(F)F)cc1Cl,0.25,90*,/,i,/,/
COc1ccc2nc(NC(=O)Cc3cccs3)sc2c1,-0.78,59*,27,i,98,84
O=c1cc(-c2ccc([N+](=O)[O-])cc2)nc2cc(-c3ccc(Cl)cc3)[nH]n12,/,-5,/,i,88,78
CC(=O)NC(=S)Nc1ccc(NC(=O)COc2ccc(C(C)C)cc2)cc1,0.2,-8,75*,i,100,100
CCCc1cc(=O)[nH]c(SCC(=O)N2CCN(S(=O)(=O)c3ccc(Cl)cc3)CC2)n1,0.09,67*,6,i,92,97
CN1CCC(Oc2ccccc2Sc2ccccc2)CC1,-0.59,100*,0,i,64,61
COc1ccc(OCC(=O)NC(=S)N2CCCc3ccccc32)cc1,0.25,0,-7,i,88,83
CCSc1ncc(/C=N/Nc2ccc([N+](=O)[O-])cc2)n1C,-0.16,4,-18,+,78,66
O=C(Nc1cc2c3c(c1)C1CCCC1CN3CC1CCCC21)c1ccccc1 (configuration not stated),-0.16,97*,/,i,85,74
O=C(c1ccc(Cl)cc1)C1CCCN(Cc2cccn2-c2cccnc2)C1 (configuration not stated),-1.5,87*,-29,i,/,/
COc1cc(NC(=O)c2cc(C)nc3ccccc23)cc(OC)c1,-0.4,-4,/,i,/,/
O=C(/C(=C(\[O-])c1ccccc1)[n+]1ccc2ccccc2c1)c1ccc([N+](=O)[O-])cc1,0.44,-13,13,i,91,92
OC(COCc1ccccc1)CN1CCCC1 (configuration not stated),-0.46,2,-38,i,105,100
CN(C)c1cc(N/N=C\c2ccccc2)nc(N(C)C)n1,-0.96,47,/,i,/,/
CCOc1ccc(C(F)(F)F)cc1NC(=O)COc1ccc(C(F)(F)F)cc1[N+](=O)[O-],-0.15,-4,-32,i,83,94
CSc1cccc(NC(=S)N2CCC(N(C)C3CCCC3)CC2)c1,-0.34,85*,-64,i,/,/
CCOC(=O)CCNCc1ccc(F)cc1,-1.1,-4,/,i,/,/
O=C1NC(=O)/C(=C\c2ccsc2)N1,0.36,3,72*,i,/,/
CCOc1cc(/C=N/NC(=O)c2ccc(CN3CCOCC3)cc2)ccc1OCc1ccccc1,-0.27,98*,-14,i,61,57
